Drawing on PubChem BioAssay (NCATS), this text covers outcome and Potency for ten molecules.

Assay [1] can be described thus: qHTS assay for measurement of the activity of small molecule inhibitors on Zika virus induced Caspase-3 activity in human astrocytoma cells (AID 1224859). An outline of the steps: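 Readout is luminescence from Caspase-Glo 3/7 added after a 6 h ZIKV infection (2 FFU/cell) of compound-pretreated (1 h) SNB-19 cells; data expressed as % inhibition versus uninfected and infected wells.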
In general terms: Quantitative high-throughput screening tests each substance at several concentrations.

Assay [2] is described as follows: qHTS assay to identify small molecule inhibitors of chordoma cells - UCH-1 (AID 1259355). Also: nearly all actives have a fitted effect of over 55% in size. Also: potency is read from the fitted curve at half-maximal effect; series mostly up to about 46 µM. An outline of the steps:
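Cells (800/well) were seeded and left overnight at 37 C, 5% CO2, then treated with drugs at 15 concentrations plus a combination mix of auranofin, camptothecin, doxorubicin, rubitecan and topotecan. Viability after 48hr was read by CellTiter-Glo luminescence.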

Assay [3] is described as follows: qHTS assay to identify small molecule inhibitors of chordoma cells - UCH-2 (AID 1259356). Also: potency is read from the fitted curve at half-maximal effect.
The nature of assay [4]: P-glycoprotein substrates identified in KB-8-5-11 adenocarcinoma cell line, qHTS therapeutic library screen (AID 1346987). Also: nearly all actives have a fitted effect of over 65% in size. Also: potency is read from the fitted curve at half-maximal effect. An outline of the steps:
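KB-8-5-11: colchicine-selected sub-line of KB-3-1 over-expressing P-gp; assay medium lacked colchicine. 72 h drug exposure at 37 degree C, CellTiter-Glo.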

Assay [5] in a line: NS1 protein of Zika virus - qHTS assay to identify small molecule inhibitors in human HEK 293 cells (AID 1347053). Also: series mostly up to about 46 µM; nearly all actives have a fitted effect of over 55% in size. An outline of the steps: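 Inhibition of NS1 expression was scored in HEK 293 cells given compound 1 h ahead of MR766 virus (MOI = 0.5). Following 24 h at 37 C, two anti-NS1 antibodies generated a TR-FRET signal, scaled between uninfected and infected controls.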

Assay [6] is described as follows: qHTS of pediatric cancer cell lines to identify multiple opportunities for drug repurposing: Primary screen for TC32 cells (AID 1347089). Also: nearly all actives have a fitted effect of over 60% in size. Also: potency is read from the fitted curve at half-maximal effect. The method in brief:
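qHTS, TC32, 48 h drug treatment, CellTiter-Glo luminescence as a proxy for metabolically active cells; primary top concentration 46 µM (MIPE 11-pt, NPC 8-pt); confirmatory 11-pt.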

A short description of assay [7]: qHTS of pediatric cancer cell lines to identify multiple opportunities for drug repurposing: Primary screen for DAOY cells (AID 1347090). Also: nearly all actives have a fitted effect of over 55% in size. Also: potency is read from the fitted curve at half-maximal effect. An outline of the steps:
(§1)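 Viability measured as metabolically active cells via CellTiter-Glo luminescence following 48 hours of compound exposure, 11-point dilutions in confirmatory testing. 500-1,000 cells/well plated 5 hours before dosing; controls were DMSO and 2.3 µM bortezomib.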

Assay [8] can be described thus: qHTS of pediatric cancer cell lines to identify multiple opportunities for drug repurposing: Primary screen for SJ-GBM2 cells (AID 1347091). Also: potency is read from the fitted curve at half-maximal effect. The method in brief: as §1
Assay [9] in a line: qHTS of pediatric cancer cell lines to identify multiple opportunities for drug repurposing: Primary screen for A673 cells (AID 1347092). Also: nearly all actives have a fitted effect of over 45% in size. Also: potency is read from the fitted curve at half-maximal effect. The method in brief:
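Luminescence from CellTiter-Glo, taken after 15 min at room temperature, served as the proxy for metabolically active cells following 48 h treatment. Both potency and efficacy were taken from curves fitted to the titration data.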

The nature of assay [10]: qHTS of pediatric cancer cell lines to identify multiple opportunities for drug repurposing: Primary screen for SK-N-MC cells (AID 1347093). Also: potency is read from the fitted curve at half-maximal effect. An outline of the steps:
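Metabolically active cells were quantified by ATP-dependent luminescence (CellTiter-Glo, 15 min at room temperature) following 48 h treatment. Cells had been plated at 500-1,000 per well and settled for 5 h beforehand.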

The nature of assay [11]: qHTS of pediatric cancer cell lines to identify multiple opportunities for drug repurposing: Primary screen for BT-37 cells (AID 1347094). Also: potency is read from the fitted curve at half-maximal effect. An outline of the steps:
(§2)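 Quantitative HTS format: each compound titrated (MIPE 11 points from 0.78 nM, NPC 8 points from 0.59 nM) onto cells plated 5 hours earlier. After 48 h at 37 degrees C, CellTiter-Glo luminescence was recorded.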

Assay [12] is described as follows: qHTS of pediatric cancer cell lines to identify multiple opportunities for drug repurposing: Primary screen for NB-EBc1 cells (AID 1347095). Also: potency is read from the fitted curve at half-maximal effect. An outline of the steps: as §2
Assay [13] can be described thus: Natriuretic polypeptide receptor (hNpr1) antagonism - Pilot counterscreen GloSensor control cell line (AID 1347045; calls by dose curve; also: series mostly up to about 38 µM). The method in brief: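 HEK293 cells carrying the GloSensor cGMP sensor (GIP/pGS-40F) were loaded with 2% GloSensor reagent for 2 h, exposed to compounds for 30 min, and then stimulated with 50 uM sodium nitroprusside for 20 min at room temperature.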
(Counterscreens check selectivity or assay interference.)

Assay [14] has as its target Atrial natriuretic peptide receptor 1 (Homo sapiens) (UniProt P16066). The assay can be described thus: Natriuretic polypeptide receptor (hNpr1) antagonism - Pilot screen (AID 1347049; calls by dose curve;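 also: agonist-evoked cGMP luminescence read 20 min after hNppA addition; series mostly up to about 58 µM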). The method in brief: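 HEK293 cells expressing hNpr1 and GloSensor cGMP luciferase, 1500/well, loaded with 2% GloSensor reagent 2 h, compound 30 min at room temperature; luminescence read before and 20 min after 0.1 nM hNppA stimulation.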

The target of assay [15] is Atrial natriuretic peptide receptor 2 (Homo sapiens) (UniProt P20594). Briefly: Natriuretic polypeptide receptor (hNpr2) antagonism - Pilot subtype selectivity assay (AID 1347050; calls by dose curve). An outline of the steps: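 HEK293 cells expressing hNpr2 and a GloSensor cGMP luciferase sensor, 1500/well, preloaded 2 h with 2% GloSensor reagent, compound 30 min, then 1 nM hNppC for 20 min. Antagonism from luminescence after versus baseline pre-read; LOPAC in 1:5 titrations.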

Assay [16] addresses T1, Tyrosine-protein phosphatase non-receptor type substrate 1 (Homo sapiens) + Leukocyte surface antigen CD47 (Homo sapiens) (UniProt P78324+Q08722). The assay can be described thus: CD47-SIRPalpha protein protein interaction - LANCE assay qHTS validation (AID 1347057; active = well fitted curve in the direction sought with a large enough effect in the signal ratio, with a control signal flat, not every such curve was filed as active; the % refers to the signal ratio; also: series mostly up to about 38 µM). An outline of the steps: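 First, His-tagged CD47 and Eu-labelled anti-His antibody met the compound for 30 min; next, site-specifically biotinylated SIRPalpha was added for 30 min; finally streptavidin-APC was added before reading the TR-FRET ratio.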
(In general: Time-resolved FRET reads energy transfer from a long-lived donor to a nearby acceptor.)

In assay [17] the target is T1, Tyrosine-protein phosphatase non-receptor type substrate 1 (Homo sapiens) + Leukocyte surface antigen CD47 (Homo sapiens). Briefly: CD47-SIRPalpha protein protein interaction - HTRF assay qHTS validation (AID 1347058; active = well fitted curve in the direction sought with a large enough effect in the signal ratio, not every such curve was filed as active; the % refers to the signal ratio;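 also: recombinant soluble extracellular CD47 with His tag and biotinylated SIRPalpha domains; series mostly up to about 38 µM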). An outline of the steps:
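TR-FRET read (Ch1/Ch2 ratio) of soluble extracellular CD47 and Avi-biotinylated SIRPalpha domains in PBS pH 7.4 with 0.05% IGEPAL; 7-point compound titration. Sequential 30 min room-temperature steps; non-biotinylated SIRPalpha as control inhibitor.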

Assay [18] has the same target. Briefly: CD47-SIRPalpha protein protein interaction - Alpha assay qHTS validation (AID 1347059).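 Also: bead proximity luminescence from CD47 binding SIRPalpha after compound preincubation with SIRPalpha.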 An outline of the steps: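 Biotinylated Avi-tagged SIRPalpha (25 nM) preincubated 30 min with compound, then His-tagged CD47 (12.5 nM) added 30 min; AlphaScreen with Ni-NTA acceptor and streptavidin donor beads. PBS pH 7.4, 0.05% IGEPAL, room temperature; 7-point titrations.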

Assay [19] concerns the target Parathyroid hormone/parathyroid hormone-related peptide receptor (Homo sapiens) (UniProt Q03431). Briefly: qHTS for PTHR1 Agonists: Optimization Screen against the NCGC LOPAC library (AID 1347079).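 Also: GloSensor cAMP luminescence in HEK-293 GP2 cells expressing human PTHR1 with IBMX.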 An outline of the steps: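 Compounds were tested across a qHTS titration. PTHR1-expressing GP2 cells report cAMP rises via GloSensor luminescence after 1 hr compound exposure at 37C with IBMX present.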

Assay [20] can be described thus: P-glycoprotein substrates identified in KB-3-1 adenocarcinoma cell line, qHTS therapeutic library screen (AID 1346986). Also: nearly all actives have a fitted effect of over 60% in size. Particulars: KB-3-1 parental cells viability, CellTiter-Glo, 72 h. An outline of the steps:
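Compounds were tested in dose-response against KB-3-1 and KB-8-5-11 cells at 37 degree C for 72 h, and viability was measured by luminescence. AC50 values came from curve fitting with class-based activity calls.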

The structures appear in SMILES notation. Inconclusive results are not listed. Active and inactive are the calls of the source. Unless noted, calls follow the shape of the dose curve; as a rule, active = well fitted curve in the direction sought with a large enough effect; inconclusive = small, poorly fitted or top-dose-only effect, or another doubt; inactive = no such curve, though single readings can be large; an effect the other way counts as inactive or inconclusive.

T1 sequence (P78324 whole entry, looked up): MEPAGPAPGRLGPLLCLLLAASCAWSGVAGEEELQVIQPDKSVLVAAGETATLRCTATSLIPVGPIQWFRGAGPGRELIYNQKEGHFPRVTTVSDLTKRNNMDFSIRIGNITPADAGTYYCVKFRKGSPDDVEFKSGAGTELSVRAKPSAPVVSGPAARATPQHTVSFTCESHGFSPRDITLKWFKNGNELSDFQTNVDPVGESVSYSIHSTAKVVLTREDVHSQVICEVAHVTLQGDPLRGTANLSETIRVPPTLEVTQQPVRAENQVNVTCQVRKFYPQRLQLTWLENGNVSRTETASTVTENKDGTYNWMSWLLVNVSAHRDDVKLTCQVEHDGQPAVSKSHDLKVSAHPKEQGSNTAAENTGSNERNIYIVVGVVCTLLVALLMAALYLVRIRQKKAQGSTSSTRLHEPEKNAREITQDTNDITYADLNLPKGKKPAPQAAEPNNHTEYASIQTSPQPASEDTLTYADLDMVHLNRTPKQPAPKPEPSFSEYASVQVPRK
T1 sequence (Q08722 whole entry, looked up): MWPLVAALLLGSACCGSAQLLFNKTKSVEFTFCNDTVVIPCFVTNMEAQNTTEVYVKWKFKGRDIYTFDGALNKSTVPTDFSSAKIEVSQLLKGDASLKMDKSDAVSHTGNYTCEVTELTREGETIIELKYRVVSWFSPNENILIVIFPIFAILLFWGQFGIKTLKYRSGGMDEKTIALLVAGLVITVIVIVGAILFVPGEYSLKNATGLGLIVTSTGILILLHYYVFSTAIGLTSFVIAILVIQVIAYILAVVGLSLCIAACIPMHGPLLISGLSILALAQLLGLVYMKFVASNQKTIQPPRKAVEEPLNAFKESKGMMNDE
Chain of Atrial natriuretic peptide receptor 2 (Homo sapiens) (P20594 whole entry, looked up): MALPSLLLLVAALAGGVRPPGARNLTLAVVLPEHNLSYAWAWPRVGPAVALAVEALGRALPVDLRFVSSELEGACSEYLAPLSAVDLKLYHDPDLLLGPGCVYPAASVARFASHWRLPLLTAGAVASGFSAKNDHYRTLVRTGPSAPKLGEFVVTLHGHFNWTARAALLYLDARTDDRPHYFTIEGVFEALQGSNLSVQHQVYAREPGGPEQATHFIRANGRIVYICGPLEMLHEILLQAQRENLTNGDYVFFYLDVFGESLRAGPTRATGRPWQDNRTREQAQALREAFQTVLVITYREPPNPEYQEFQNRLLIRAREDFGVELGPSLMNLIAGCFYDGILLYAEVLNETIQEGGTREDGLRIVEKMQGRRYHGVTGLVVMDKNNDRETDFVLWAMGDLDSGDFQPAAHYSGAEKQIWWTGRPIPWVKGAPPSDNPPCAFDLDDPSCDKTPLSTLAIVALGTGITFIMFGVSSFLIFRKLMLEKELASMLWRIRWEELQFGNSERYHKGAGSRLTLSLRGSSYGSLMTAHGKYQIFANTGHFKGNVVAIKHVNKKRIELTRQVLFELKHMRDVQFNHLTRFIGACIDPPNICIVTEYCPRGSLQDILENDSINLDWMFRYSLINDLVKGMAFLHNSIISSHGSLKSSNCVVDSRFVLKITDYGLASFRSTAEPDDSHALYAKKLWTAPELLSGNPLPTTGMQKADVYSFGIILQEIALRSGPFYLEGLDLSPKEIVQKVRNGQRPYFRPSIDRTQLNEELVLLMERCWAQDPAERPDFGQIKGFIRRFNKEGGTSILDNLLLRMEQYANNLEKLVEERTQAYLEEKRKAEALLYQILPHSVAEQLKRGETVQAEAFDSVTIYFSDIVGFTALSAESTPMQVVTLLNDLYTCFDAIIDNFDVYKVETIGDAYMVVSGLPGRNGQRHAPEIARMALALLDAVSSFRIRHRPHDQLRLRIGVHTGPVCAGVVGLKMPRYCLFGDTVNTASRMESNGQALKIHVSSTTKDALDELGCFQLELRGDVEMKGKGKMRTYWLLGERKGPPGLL
Chain of Parathyroid hormone/parathyroid hormone-related peptide receptor (Homo sapiens) (Q03431 whole entry, looked up): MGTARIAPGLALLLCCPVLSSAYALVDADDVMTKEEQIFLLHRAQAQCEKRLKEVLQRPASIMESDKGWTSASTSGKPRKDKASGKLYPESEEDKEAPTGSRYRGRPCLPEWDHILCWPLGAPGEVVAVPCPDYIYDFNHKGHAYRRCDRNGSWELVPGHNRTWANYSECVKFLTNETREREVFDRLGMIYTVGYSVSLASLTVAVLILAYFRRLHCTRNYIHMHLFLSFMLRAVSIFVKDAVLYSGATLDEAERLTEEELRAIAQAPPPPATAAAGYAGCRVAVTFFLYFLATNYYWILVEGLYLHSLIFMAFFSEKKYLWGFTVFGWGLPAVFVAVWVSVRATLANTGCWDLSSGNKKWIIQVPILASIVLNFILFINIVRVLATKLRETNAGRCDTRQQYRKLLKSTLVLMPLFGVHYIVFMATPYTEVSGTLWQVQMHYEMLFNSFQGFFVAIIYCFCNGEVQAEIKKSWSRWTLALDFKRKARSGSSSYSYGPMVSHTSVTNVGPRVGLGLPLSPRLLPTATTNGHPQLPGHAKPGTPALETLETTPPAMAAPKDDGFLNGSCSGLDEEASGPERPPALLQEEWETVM
Chain of Atrial natriuretic peptide receptor 1 (Homo sapiens) (P16066 whole entry, looked up): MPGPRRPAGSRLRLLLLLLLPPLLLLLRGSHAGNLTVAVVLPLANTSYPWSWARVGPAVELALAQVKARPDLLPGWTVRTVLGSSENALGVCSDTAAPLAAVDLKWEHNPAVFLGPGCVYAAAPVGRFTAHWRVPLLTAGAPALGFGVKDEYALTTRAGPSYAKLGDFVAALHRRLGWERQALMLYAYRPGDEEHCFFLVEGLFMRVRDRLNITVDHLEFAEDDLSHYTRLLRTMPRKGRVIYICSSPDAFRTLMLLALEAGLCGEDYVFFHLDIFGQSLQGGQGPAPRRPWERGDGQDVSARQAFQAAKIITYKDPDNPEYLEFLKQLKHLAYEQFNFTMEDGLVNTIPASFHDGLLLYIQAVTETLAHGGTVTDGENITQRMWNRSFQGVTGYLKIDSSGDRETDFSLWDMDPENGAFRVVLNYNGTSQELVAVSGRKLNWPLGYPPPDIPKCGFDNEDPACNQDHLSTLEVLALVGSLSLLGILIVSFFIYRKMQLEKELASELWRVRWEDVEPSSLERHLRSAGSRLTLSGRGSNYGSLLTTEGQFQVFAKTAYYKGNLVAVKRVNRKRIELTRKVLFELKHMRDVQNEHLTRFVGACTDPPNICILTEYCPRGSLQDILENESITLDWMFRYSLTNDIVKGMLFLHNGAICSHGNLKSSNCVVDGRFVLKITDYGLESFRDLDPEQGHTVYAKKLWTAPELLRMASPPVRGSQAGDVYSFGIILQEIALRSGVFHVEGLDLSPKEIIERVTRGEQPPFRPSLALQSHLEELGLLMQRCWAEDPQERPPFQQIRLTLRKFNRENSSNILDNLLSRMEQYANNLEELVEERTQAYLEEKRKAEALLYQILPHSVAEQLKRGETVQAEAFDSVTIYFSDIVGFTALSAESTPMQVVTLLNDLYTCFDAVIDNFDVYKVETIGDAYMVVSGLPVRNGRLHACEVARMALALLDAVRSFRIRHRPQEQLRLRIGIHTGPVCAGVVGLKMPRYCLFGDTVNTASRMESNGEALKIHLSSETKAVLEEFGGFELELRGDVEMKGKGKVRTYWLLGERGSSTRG

As to `C[C@H]1O[C@@H](O[C@H]2CC[C@@]3(C)[C@H](CC[C@@H]4[C@@H]3C[C@@H](O)[C@]3(C)[C@@H](C5=CC(=O)OC5)CC[C@]43O)C2)C[C@H](O)[C@@H]1O[C@H]1C[C@H](O)[C@H](O[C@H]2C[C@H](O)[C@H](O[C@@H]3O[C@H](CO)[C@@H](O)[C@H](O)[C@H]3O)[C@@H](C)O2)[C@@H](C)O1`, the molecule was classed as inactive in assay [1]. Moreover, the Potency in [2] was 0.708 µM (active); in assay [3], 0.58 µM (active); in [4], 0.651 µM (active); in [6], 0.374 µM (active); in [7], 0.266 µM (active); in [8] it was 0.0841 µM (active). Further, the Potency was 0.266 µM (active) in assay [9], 0.168 µM (active) in assay [10], 0.123 µM (active) in [11] and 0.188 µM (active) in [12]. Also, in assay [5], the Potency result is “inactive”.
As for `CN1CCN(c2c(F)cc3c(=O)c(C(=O)O)cn4c3c2SCC4)CC1`, the call in assay [1] was inactive. The Potency entry in [2], in assay [3], in assay [4], in assay [5], in [6] and in assay [7] was “inactive” throughout. Moreover, the Potency entry in assay [8], in assay [9], in assay [10] and in assay [11] was “inactive” throughout.
As for `CC(C)(C)NC[C@H](O)COc1nsnc1N1CCOCC1`, the molecule was called inactive in [1], in assay [13], in assay [14], in assay [15], in assay [16] and in [17]. Also, the outcome in [18] and in assay [19] was inactive. Moreover, the Potency result in assay [2], in assay [3], in assay [4], in assay [5], in assay [6] and in assay [7] was “inactive” in each case. Besides, the Potency result in assay [8], in [9], in [11] and in assay [12] was “inactive” each time.
As to `COc1cc(C(=S)N2CCOCC2)ccc1O`, the call in assay [1] was inactive. Also, the Potency result in assay [2], in assay [3], in assay [4], in assay [5], in [6] and in assay [7] was “inactive” throughout. The Potency result in assay [8], in assay [9], in assay [10] and in assay [11] was “inactive” throughout.
For `CCCCN=C(N)N=C(N)N`, the result in assay [1], in [20] and in assay [4] was inactive. For the same molecule, the Potency result in assay [2], in assay [3], in assay [5], in [6], in [7] and in [8] was “inactive” each time. Also, the Potency entry in [10] and in assay [11] was “inactive” each time.
As to `CCOC(=O)c1c(N)sc2c1CCN(Cc1ccccc1)C2`, the molecule was classed as inactive in [1]. Moreover, the Potency entry in assay [2], in assay [3], in assay [4], in assay [5], in [6] and in assay [7] was “inactive” in each case. For the same molecule, the Potency entry in assay [8] is “inactive”.
Turning to `COc1ccc(C(=O)c2ccccc2)c(O)c1`, in [1], the call was inactive. Moreover, the Potency result in assay [2], in assay [3], in [4], in assay [5], in assay [6] and in [7] was “inactive” each time. The Potency entry in assay [8], in assay [9], in [10] and in assay [11] was “inactive” in each case.
As for `CC(C)Cn1cnc2c1c(=O)n(C)c(=O)n2C`, the outcome in [1] was inactive. For the same molecule, the Potency entry in assay [2], in assay [3], in assay [4], in assay [5], in assay [6] and in assay [7] was “inactive” in each case. Moreover, the Potency result in [8], in [9], in assay [10] and in assay [11] was “inactive” throughout.
As for `OCCOCCN1CCN(C2=Nc3ccccc3Sc3ccccc32)CC1`, in assay [1], the molecule was called inactive. Also, the Potency entry in [2], in assay [3], in assay [4], in [5], in assay [6] and in assay [7] was “inactive” each time. The Potency entry in [8], in assay [9], in assay [10] and in assay [11] was “inactive” each time.
On to `CCOc1cc(OCC)c(C(=O)CCC(=O)O)cc1OCC`, for which, in assay [1], the molecule was classed as inactive. The Potency result in [2], in assay [3], in assay [4], in assay [5], in assay [6] and in assay [7] was “inactive” each time. Further, the Potency entry in [8], in [9], in [10], in assay [11] and in [12] was “inactive” in each case.
